Laboratory results published in PubChem BioAssay AID504332 (National Center for Advancing Translational Sciences (NCATS), 2011).
The campaign covered roughly 350,000 compounds. About 31,000 (8.9%) were called active. Not shown: some 15% with an inconclusive outcome. The sample holds actives, similar compounds and a random draw of the others, so the mix is not that of the screen. Calls come from the whole dose curve; as a rule, active = well fitted inhibition curve with a large enough effect; inconclusive = small, poorly fitted or top-dose-only effect; inactive = no such curve, though single readings can be large or run the other way.

Target: Histone-lysine N-methyltransferase EHMT2 (Homo sapiens) (UniProt Q96KQ7)
Assay: qHTS Assay for Inhibitors of Histone Lysine Methyltransferase G9a; note: nearly all actives have a fitted effect of over 75% in size
Settings: G9a H3K9 monomethylation, AlphaScreen, 2 h; series mostly up to 59 µM; activity, negative = inhibition: at the top concentration
Procedure, shortened: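 G9a (20 nM) was preincubated 15 min with compound, then reacted 2 h at room temperature with 500 nM biotin-H3K9 peptide and 20 µM SAM. Monomethyl-H3K9 detected by AlphaScreen using anti-H3K9me1 antibody.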
% is set by controls: 0 for no effect and ±100 for the full control effect; potency is the fitted concentration of half-maximal effect.

Chain of Histone-lysine N-methyltransferase EHMT2 (Homo sapiens) (Q96KQ7 913-1193 limits assumed): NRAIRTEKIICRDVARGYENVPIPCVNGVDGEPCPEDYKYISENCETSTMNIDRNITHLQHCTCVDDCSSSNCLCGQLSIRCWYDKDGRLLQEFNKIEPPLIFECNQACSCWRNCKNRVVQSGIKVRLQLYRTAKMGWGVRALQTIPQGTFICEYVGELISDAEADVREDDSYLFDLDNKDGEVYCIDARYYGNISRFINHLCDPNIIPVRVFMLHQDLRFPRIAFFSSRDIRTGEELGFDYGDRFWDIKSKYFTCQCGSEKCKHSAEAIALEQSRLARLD

activity, negative = inhibition, inactive:
COC(=O)c1cc(NC(=O)CCS(=O)(=O)c2cc(Br)cc3c2N(C(=O)C2CC2)CC3)cc(C(=O)OC)c1 0.579%
O=C1CCC([N+](=O)[O-])C(c2ccccc2Br)N1 (stereo not drawn) 22.3% [at 102 µM]
CCC(C)N(C(=O)CSc1nnnn1-c1ccccc1OC)C1CCS(=O)(=O)C1 (stereo not drawn) -13%
O=C(CCC(=O)N1CCN(S(=O)(=O)c2ccccc2)CC1)NC1CCCc2ccccc21 (stereo not drawn) 11.3%
CCOc1cccc(CNC(=O)c2ccc(N3CCCC3)c(NC(=O)Nc3ccccc3CC)c2)c1 -4.88%
COc1ccc(C(=O)OCC(=O)Nc2ccc3[nH]c(=O)[nH]c3c2)c(OC)c1OC 4.23% [at 0.501 µM]
CC(C)c1ccc(S(=O)(=O)N2CCN(C(C)C(=O)NC3CCCC3)CC2)cc1 (stereo not drawn) -7.57% [at 2.33 µM]
CCc1ccc(NC(=O)CSc2nnc(-c3cnccn3)n2Cc2ccco2)cc1 -31.5% [at 12.7 µM]
COc1ccc(-n2nc3c(c2NC(=O)c2ccc(N4C(=O)CCC4=O)cc2)CSC3)cc1 20.2% [at 102 µM]
O=C(c1cc(COc2ccc(F)c(F)c2)on1)N1CCOCC1 -4.01% [at 0.501 µM]
Cc1cccc(C2=N/C(=C/c3cccs3)C(=O)O2)c1 -37.5% [at 102 µM]
O=C1c2cccc3cccc(c23)C(=O)N1c1cccc(O)c1 21.1% [at 2.33 µM]
CCc1cc2c(cc(C(=O)OC)n2Cc2nc(-c3ccc(C)cc3)oc2C)s1 -24.2%
COC(=O)c1ccc(Cn2c(SCC(=O)N(C)c3ccccc3)nc3ccccc32)cc1 -1.12% [at 12.7 µM]
O=C(Nc1ccccn1)C1CCN(S(=O)(=O)c2ccccc2)CC1 -10.1% [at 12.7 µM]
COc1ccc(OC)c(CCNC(=O)CCCn2c(=O)c3cccn3c3cccnc32)c1 -8.79%
COc1ccc(Br)cc1CNC(=O)c1cc(=O)[nH]c2ccc(S(=O)(=O)N3CCCC3)cc12 -3.57%
CCOC(=O)c1sc2nc(SC)nc(-c3ccccc3)c2c1N 22.6% [at 12.7 µM]
Cc1ccc(Cl)cc1N1CCN(C(=O)C2CCC(CNS(=O)(=O)c3cccs3)CC2)CC1 (stereo not drawn) -36.1%
Cc1nnc(SCC(=O)NC2CCCC2)s1 -22.1%
Cc1ccc2c(c1)N(CC(=O)NCC1CCCO1)C(=O)CO2 (stereo not drawn) 12.4% [at 102 µM]
CCc1ccc(CNCc2c(C(=O)O)n(Cc3ccc(F)cc3Cl)c3cc(OC)ccc23)cc1 -2.34%
CCOC(=O)c1sc2nc(C)[nH]c(=O)c2c1C 14.5%
COc1ccc(NC(=O)CN(C)CC(=O)Nc2cccc(C(F)(F)F)c2)cc1 6.72% [at 102 µM]
O=C(Nc1ccccc1)O/N=C1\CCCCC1c1ccc([N+](=O)[O-])cc1[N+](=O)[O-] (stereo not drawn) 8.25% [at 102 µM]
COc1ccc(C2CC(c3ccc(C)cc3)Nc3nc(N)nn32)cc1 (stereo not drawn) 0.965% [at 102 µM]
CCn1c(=O)cc(OCC(=O)Nc2cc(Cl)c(OC)cc2OC)c2ccccc21 -14.6%
COc1cccc(NC(=O)COC(=O)/C=C/c2ccco2)c1 13.7% [at 2.33 µM]
COc1cc(NS(=O)(=O)c2ccc(NC(=O)c3ccc([N+](=O)[O-])cc3)cc2)ncn1 0.812% [at 102 µM]
CCOc1cccc(-c2nn3c(-c4ccccn4)nnc3s2)c1 -13.9%
CCc1ccc(S(=O)(=O)c2nnn3c2nc(N2CCN(CC)CC2)c2sccc23)cc1 -45.5%
CCS(=O)(=O)N1CCc2cc(C(=O)NCc3ccc(C)cc3)ccc21 -2.49%
COc1ccc(/C=N/NC(=O)c2ccc(Cl)cc2)cc1COC(C)=O -4.32%
CC(C)Sc1ncnc2c1cnn2-c1ccccc1 326% [at 102 µM]
CNS(=O)(=O)c1ccc(C(=O)NCC(=O)NCCc2ccc3c(c2)OCCO3)cc1 -2.43% [at 12.7 µM]
COC(=O)c1nc(NC(=O)c2ccccc2)n[nH]1 -8.15% [at 12.7 µM]
O=C(CCn1nnnc1CN1CCOCC1)N1CCC(c2ccccc2Cl)C1 (stereo not drawn) 68.2% [at 102 µM]

Potency, active:
O=c1cc(CCl)nc2scc(-c3ccccc3)n12 50.1 µM
CCc1cccc(C)c1Nc1c(-c2ccc(N(C)C)cc2)nc2ncccn12 8.91 µM
COC(=O)c1nc(NC(=O)c2ccc(F)cc2)n[nH]1 35.5 µM
CC1CCCC(NC(=O)CSc2nccn2C)C1C (stereo not drawn) 15.8 µM
C/C(=N\NC(=S)NCc1ccccc1)C1CCCCC1 35.5 µM
CC(CN1CCCCC1)c1ccccc1 (stereo not drawn) 11.2 µM
O=C(Cc1ccc(-c2ccccc2)cc1)NC(c1ccccc1)c1ccccc1 7.08 µM
OCCNc1nc(Nc2ccc(Cl)c(Cl)c2)nc2ccccc12 50.1 µM
Clc1ccc(CSc2nncn3c2cc2occc23)cc1 12.6 µM
CCOC(=O)N1CCN(C(=O)C2CCN(Cc3ccc(OC)cc3OC)CC2)CC1 7.94 µM

Potency, inactive:
COc1ccc(CNC(=O)CNC(=O)c2sc3ccccc3c2Cl)cc1OC
